Hits are enriched below; roughly 2.7% of the tested compounds scored in any of these assays.
ANO1 activ: TMEM16A chloride channel activators or potentiators, primary screen, cell-based, HTS; Anoctamin-1 (Mus musculus), Q8BHY3; HEK293 TMEM16A/YFP-H148Q/I152L, iodide quench fluorescence; active compounds read low; B-score at 10 µM; 340,000 compounds, 0.3% hits; AID 623877, 2012;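 active = fluorescence-ratio B-score plate-corrected deviation score at least 3 library SD below zero, with starting fluorescence score within 5 deviations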;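 note: channel opened by trigger with iodide after compound preincubation; score built on the fluorescence ratio of max minus min over baseline; more negative score means more quench and so TMEM16A activation or potentiation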
IDE cell activ: human IDE activators in live cells, primary screen, fluorescence polarization, HEK cells, FAbeta-B substrate; Insulin-degrading enzyme (Homo sapiens), P14735; activation, % at 5.96 µM; 340,000 compounds, 0.073% hits; FAbeta-B cleavage; 0% vehicle, 100% cell-free pure enzyme wells;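 active = activation above the mean of all tested compounds plus 3 SD, set per screening campaign, cut at about 17% in these data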
TMEM16A inh: TMEM16A chloride channel inhibitors, primary screen, cell-based, HTS; normalized B-score (activity score, 25-100; higher = stronger inhibition) at 10 µM; Anoctamin-1 (Mus musculus), Q8BHY3; 310,000 compounds, 1.2% hits; HEK293 TMEM16A/YFP iodide influx fluorescence, ionomycin;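 active = ratio plate-corrected score three or more library SD toward inhibition, starting fluorescence score within five deviations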;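 note: score derived from kinetic fluorescence span divided by baseline fluorescence per well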
CHT PAM: CHT positive allosteric modulators, primary screen, cell-based, membrane potential dye, choline EC20. 310,000 compounds, 0.49% hits. CHT-expressing cells; active compounds read high; LV-AA mutant CHT in HEK293 cells. B-score at 10 µM;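 active = initial fluorescence not abnormally high and integrated response B-score, plate-corrected, over 3 SD above library mean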
Target sequence (Q9GZV3 whole entry, looked up): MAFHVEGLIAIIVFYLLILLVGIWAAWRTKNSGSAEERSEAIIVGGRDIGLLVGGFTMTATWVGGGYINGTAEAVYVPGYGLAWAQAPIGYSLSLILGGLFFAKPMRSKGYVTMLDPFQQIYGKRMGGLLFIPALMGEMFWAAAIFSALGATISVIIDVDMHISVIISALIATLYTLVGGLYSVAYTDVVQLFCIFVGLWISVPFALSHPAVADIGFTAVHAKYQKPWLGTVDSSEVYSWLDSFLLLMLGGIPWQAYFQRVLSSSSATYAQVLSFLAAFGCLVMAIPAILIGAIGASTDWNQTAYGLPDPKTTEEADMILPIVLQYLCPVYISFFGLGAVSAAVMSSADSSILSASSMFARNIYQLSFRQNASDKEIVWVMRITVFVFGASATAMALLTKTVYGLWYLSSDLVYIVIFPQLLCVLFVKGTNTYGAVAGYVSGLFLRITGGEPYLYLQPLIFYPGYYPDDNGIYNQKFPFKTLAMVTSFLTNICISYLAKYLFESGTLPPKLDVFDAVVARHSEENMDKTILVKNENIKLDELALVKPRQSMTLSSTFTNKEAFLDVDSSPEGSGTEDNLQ
CHT block: inhibitors of human choline transporter CHT. High affinity choline transporter 1 (Homo sapiens), Q9GZV3. CHT-expressing cells, membrane potential dye, choline response; active compounds read low. B-score at 10 µM. 310,000 compounds, 0.86% hits. AID 488975, 2010;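 active = B-score over 3 SD under the library average, and starting fluorescence ratio not unusually high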;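 note: choline stimulus applied at its EC90 after an EC20 pre-addition; B-score computed on integrated fluorescence ratio after choline addition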
IDE inh: human IDE inhibitors in live cells, primary screen, fluorescence polarization, HEK cells, FAbetaB substrate | Insulin-degrading enzyme (Homo sapiens), P14735 | AID 434962, 2010 | 320,000 compounds, 0.41% hits | inhibition, % at 5.59 µM | FAbetaB cleavage;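 active = percent inhibition above the average of all tested compounds plus 3 SD, set per screening campaign, cut at about 16% in these data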;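 note: IDE supplied by intact live HEK cells; FP after avidin binding of uncleaved biotin substrate so inhibition keeps polarization high; 0% = DMSO wells and 100% = 60 µM reference IDE inhibitor Ii1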
CHT act confirm: CHT activators, confirmation, cell-based, membrane potential dye, duplicate; CHT-expressing cells, membrane potential dye fluorescence (FDSS); % of choline EC20–EC90 response window; HEK293 expressing CHT LV-AA mutant; choline added at its EC20; shares compounds with CHT PAM; activation, % at 10 µM; 2,500 compounds, 91% hits;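 active = primary screen active, with duplicate mean activation above negative control mean plus 3 SD, cut at about 11% in these data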
HEK293 MP dye: membrane potential response in parental HEK293 cells, counter-screen for CHT activator project, cell-based, membrane potential dye. membrane potential dye fluorescence (FDSS); measured after EC20 choline addition. ratio readout change at 10 µM, hits read low. 2,500 compounds, 62% hits. shares compounds with CHT PAM;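 active = duplicate-averaged ratio beyond 3 SD from buffer wells, up or down, though filed actives are nearly all decreases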
* marks the source's active call; other numbers are inactive results; i = inactive; . = not tested or not shown.

SMILES	ANO1 activ	IDE cell activ	TMEM16A inh	CHT PAM	CHT block	IDE inh	CHT act confirm	HEK293 MP dye
Cc1c(CCOC(=O)CC23CC4CC(CC(C4)C2)C3)sc[n+]1CC(=O)c1ccc(Br)cc1	i	-1	i	i	i	-4	28*	-25*
CC(C)(C)OC(=O)NCCCCCc1nnc(SCc2cccc(F)c2)o1	i	-1	25*	8.3*	i	5	-2	i
CC(C)n1nccc1NC(=O)Nc1ccccc1	i	0	i	i	i	-1	.	.
Cc1nc2ccccn2c1C(=O)N/N=C/c1ccc([N+](=O)[O-])o1	i	4	i	i	i	-2	31*	-39*
CC(=O)c1cccc(NC(=O)c2cc(=O)[nH]c3ccc(S(=O)(=O)N4CCOCC4)cc23)c1	i	1	.	.	.	1	.	.
COc1ccc(N(CC(=O)Nc2ccc(C)cc2)S(=O)(=O)c2c(C)noc2C)cc1	i	-1	i	i	i	-5	.	.
Cc1c(CCOC(=O)c2cc([N+](=O)[O-])cc([N+](=O)[O-])c2)sc[n+]1CCCCS(=O)(=O)[O-]	i	0	i	i	i	7	12*	-21*
COC(=O)c1ccc2c(c1)C(C)(C)C(/C=C/c1ccc(OC)c(OC)c1OC)=[N+]2C	i	-3	i	6.5*	i	1	59*	-65*
COc1ccc(C(=O)N/N=C/c2ccccc2OC(=O)c2ccccc2)cc1	i	5	i	i	i	3	.	.
Cc1ccc2c(c1)C1(C(=O)N2C)N2CC3(C)CN1CC(C)(C2)C3=O (centres undefined)	i	2	i	i	i	3	.	.
CC(=O)/C(C#N)=C1\NC(=O)C(Cc2ccccc2Cl)S1 (centres undefined)	.	-3	i	i	i	10	.	.
Cc1cc(N2CCC(C)CC2)nc2cccc(O)c12	i	8	i	6.8*	i	0	18*	-54*
C[n+]1ccc(/C=C/c2ccccc2O)c2ccccc21	i	4	i	i	i	0	30*	-39*
CC(C)(C)C(=O)NCCCc1nc2ccccc2n1CCCOc1ccc(Cl)cc1	i	5	i	12*	i	6	10	i
CCC(Sc1nc2ccncc2[nH]1)C(=O)Nc1ccc(C)c(Cl)c1 (centres undefined)	i	-2	i	i	i	0	.	.
O=C(N/N=C/c1ccc2cccnc2c1)c1ccco1	i	3	i	i	i	-8	37*	i
O=C(NC1CCCCC1)C(c1ccc2ncccc2c1)N(Cc1ccco1)C(=O)c1ccc2c(c1)OCCO2 (centres undefined)	i	1	i	i	i	-5	.	.
CCCn1nc(C(=O)N2CCN(S(=O)(=O)c3ccc(C)c(C)c3)CC2)c2ccccc2c1=O	i	0	.	.	.	-2	.	.
CC1CSc2n(-c3cccc(C(F)(F)F)c3)cc(-c3ccccc3)[n+]21 (centres undefined)	i	2	i	i	i	-3	50*	-31*
CCOc1ccc(NC(=O)c2cc(C3CC3)nc3c2cnn3C(C)C)cc1OC	i	0	.	.	.	-1	.	.
Cc1cccc(NS(=O)(=O)c2ccc(C)c(C(=O)NCCCN3CCOCC3)c2)c1	i	2	.	.	.	.	.	.
O=C(Cn1cnc2c(oc3ccccc32)c1=O)N1CCCc2ccccc21	i	-3	i	i	i	-1	.	.
C=CCn1c(SC(C)C(=O)NCCC2=CCCCC2)nc2ccccc2c1=O (centres undefined)	i	12	i	i	i	2	27*	i
CN1CCN(C=Nc2nc3ccccc3nc2N2CCCC2)CC1	i	-8	i	6.7*	i	3	26*	-52*
CNC(=O)/C(C#N)=C/c1c(N2CCCCCC2)nc2ccccn2c1=O	i	-2	i	6.4*	i	2	-2	-36*
SMILES	ANO1 activ	IDE cell activ	TMEM16A inh	CHT PAM	CHT block	IDE inh	CHT act confirm	HEK293 MP dye
COc1ccc(CN2C(=O)[C@@H]3C(c4ccccc4Cl)=NO[C@@H]3C2=O)cc1	i	2	i	i	i	3	17*	i
Cc1ccc(NC(=O)N2CCCC2C(=O)Nc2nnc(C(C)C)s2)cc1 (centres undefined)	i	4	i	i	i	0	.	.
CCOC(=O)[C@@H]1[C@H]2COc3ccc(Br)cc3[C@@H]2N2C(=O)N(c3ccccc3)C(=O)[C@@]12C	i	5	i	8.7*	i	1	20*	i
c1cc2c3c(cccc3c1)C(N1CCCCCC1)=N2	i	1	i	i	i	-3	50*	-57*
COC(=O)COc1ccc(C2NC(=O)NC(c3ccccc3)=C2C(C)=O)cc1Br (centres undefined)	i	6	i	i	i	5	.	.
COc1ccc(-c2cc(C(=O)Nc3c(C)n(C)n(-c4ccccc4)c3=O)c3ccccc3n2)c(OC)c1	i	3	i	i	i	-10	.	.
CC(C)CC(c1nnnn1C(C)(C)C)N1CCN(C2CCCC2)CC1 (centres undefined)	i	0	i	6.6*	i	-2	15*	i
Cc1nc2ccccc2c2oc(C(=O)N3CCC(N4CCCCC4)CC3)cc12	i	7	i	7*	i	0	49*	-41*
CCCCCCCCCCCCCCCC[N+](C)(C)CCN(Cc1ccc(OC)cc1)c1ncccn1	i	18*	i	i	i	-4	18*	-60*
COc1ccc(/C=N/Nc2ccccn2)cc1OC	i	.	i	i	i	-1	42*	-43*
CCOC(=O)N1CCN(c2cc(NCCC(=O)O)c3c4c(onc24)-c2ccccc2C3=O)CC1	-12*	5	i	i	i	9	26*	-60*
O=[N+]([O-])c1ccc(C[n+]2cccc3c4ccccc4ccc32)cc1	i	0	i	10*	i	-3	75*	-75*
Cc1ccc(N/C(N)=N/c2nc(CSc3nnc(C)s3)cc(=O)[nH]2)c(C)c1	i	5	i	6.9*	i	-5	24*	i
CN(C1CCCCC1)S(=O)(=O)c1ccc2c(c1)c(=O)c(C(=O)NCCCN1CCCC1)cn2C	i	9	i	i	i	0	.	.
CCOC(=O)n1cc(C(=O)c2ccccc2O)cn1	i	0	i	i	i	0	30*	-38*
Cc1ccc([C@H]2C(C(=O)O)=CC[C@@H](c3ccc(Cl)c(Cl)c3)N2S(=O)(=O)c2ccc(C)cc2)cc1	.	-4	.	.	.	3	.	.

Screens: PubChem BioAssay, several laboratories
